An excerpt weighted towards active compounds, which were near 5.1% of everything screened.
S1P3 antagonist = S1P3 (human) receptor antagonism. inhibition, % at 4.98 µM. 170,000 tested, 0.27% active. CHO S1P3 NFAT-BLA reporter, FRET fluorescence, antagonist mode;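 active = inhibition above the plate cutoff, the mean inhibition of test wells on that plate plus 3 SD, cut at about 28% in these data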;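 also: cells challenged with S1P at its EC80 of 0.8 µM; blue over green emission ratio from cleaved BLA substrate after 4 h stimulation; 0% = S1P-stimulated wells and 100% = unstimulated DMSO-only wells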
RAM inhibit = blocks the yeast RAM network; 190,000 tested, 1.8% active; S. cerevisiae dse1pr::URA3 reporter, 5-FOA growth OD615, 2 d; analog-sensitive cbk1-as2 kinase mutant strain; inhibition, % at 50 µM; AID 868;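 active = inhibition above a set limit, 3 SD over mean compound inhibition, cut at about 8.4% in these data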;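 also: 0% = DMSO-only wells with no growth and 100% = 10 µM 1-NA-PP1 full growth; inhibition rescues growth on 5-FOA so higher OD means more RAM inhibition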
S1P4 agonist = activates the human S1P4 receptor. O95977. S1P4-expressing cell line, agonist reporter assay. activation, % at 4.98 µM. 220,000 tested, 0.35% active; in the data active = activation above about 11%;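 also: 0% = DMSO vehicle and 100% = reference agonist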
Cl transport mod = modulates chloride dependent transport by human KCC2 | Q9H2X9 | KCC2 cells, thallium flux FluoZin-2 fluorescence | B-score of Tl+ flux slope (higher = more flux/activation; lower = inhibition) at 10 µM | 190,000 tested, 2.2% active | AID 1456;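 active = thallium flux slope and its plate-corrected score both differing from the plate sample mean at a set confidence after two filtering rounds, in either direction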;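 also: slope of fluorescence scaled to starting intensity during 10 to 20 s after thallium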
Target sequence (Q9H2X9 whole entry, looked up): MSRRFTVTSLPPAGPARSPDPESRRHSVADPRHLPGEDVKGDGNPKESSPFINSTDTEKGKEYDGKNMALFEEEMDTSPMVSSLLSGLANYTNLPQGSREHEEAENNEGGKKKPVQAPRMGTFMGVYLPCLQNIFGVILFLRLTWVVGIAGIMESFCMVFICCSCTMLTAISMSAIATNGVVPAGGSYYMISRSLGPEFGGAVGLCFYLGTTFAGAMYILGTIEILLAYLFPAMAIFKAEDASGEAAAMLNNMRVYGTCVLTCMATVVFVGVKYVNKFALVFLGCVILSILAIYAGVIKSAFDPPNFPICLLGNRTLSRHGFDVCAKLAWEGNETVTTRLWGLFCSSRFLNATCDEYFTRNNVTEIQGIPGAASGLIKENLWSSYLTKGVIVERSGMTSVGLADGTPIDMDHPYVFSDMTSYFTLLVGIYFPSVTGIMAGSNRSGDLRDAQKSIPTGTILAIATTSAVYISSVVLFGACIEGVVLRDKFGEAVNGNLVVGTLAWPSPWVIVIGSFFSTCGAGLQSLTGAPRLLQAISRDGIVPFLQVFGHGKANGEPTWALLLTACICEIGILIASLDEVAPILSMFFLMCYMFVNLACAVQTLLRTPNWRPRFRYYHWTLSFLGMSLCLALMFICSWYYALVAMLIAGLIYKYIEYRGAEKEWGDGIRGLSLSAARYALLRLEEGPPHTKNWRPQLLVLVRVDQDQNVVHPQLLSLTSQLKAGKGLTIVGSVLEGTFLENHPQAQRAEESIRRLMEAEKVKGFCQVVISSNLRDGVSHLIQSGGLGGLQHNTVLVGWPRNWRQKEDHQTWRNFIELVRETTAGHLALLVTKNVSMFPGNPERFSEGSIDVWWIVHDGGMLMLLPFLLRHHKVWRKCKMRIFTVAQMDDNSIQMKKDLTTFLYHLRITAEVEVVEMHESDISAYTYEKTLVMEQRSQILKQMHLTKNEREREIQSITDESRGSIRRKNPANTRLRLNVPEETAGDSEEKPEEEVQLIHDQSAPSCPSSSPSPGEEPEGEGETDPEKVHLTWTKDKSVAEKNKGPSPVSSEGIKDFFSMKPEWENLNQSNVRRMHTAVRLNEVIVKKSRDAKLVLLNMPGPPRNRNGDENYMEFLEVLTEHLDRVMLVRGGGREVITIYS
S1P4 antagonist = antagonists of human S1P4 receptor; O95977; S1P4-expressing cells, antagonist mode, reporter read-out; inhibition, % at 4.98 µM; 220,000 tested, 0.26% active; AID 1510; in the data active = inhibition above about 29%;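 also: 0% = wells stimulated with agonist and 100% = vehicle wells without agonist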
ROMK primary = modulates human ROMK potassium channel activity. P48048. Tet-inducible ROMK, thallium flux fluorescence; actives lie on both sides. B-score at 10 µM. 130,000 tested, 2% active. AID 1918;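 active = signal ratio slope over the read window, or its plate-corrected B-score, at least 3 SD from the plate mean, either direction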;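 also: B-score of the F/F0 ratio slope over 7 to 12 s after thallium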
RAM efflux-def = restores 5-FOA growth of efflux-deficient yeast; max inhibition, %; 1,200 tested, under 10 active; shares compounds with RAM inhibit; S. cerevisiae efflux-deficient reporter strain, 5-FOA growth OD615, 2 days; call rule not given here;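 also: plate controls were vehicle for no effect and reference inhibitor for full effect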
Starred values were filed as active, the others as inactive; nt = no result shown.

SMILES	S1P3 antagonist	RAM inhibit	S1P4 agonist	Cl transport mod	S1P4 antagonist	ROMK primary	RAM efflux-def
COc1ccc(S(=O)(=O)NCCSCc2cccc(C)c2)cc1Br	nt	12*	-2	0.17	-8	0.45	1
Brc1ccccc1Cn1c(-c2cscn2)nc2ccccc21	nt	-1	0	-0.24	8	nt	nt
O=C(CCNC(=O)Cn1ccc2ccccc2c1=O)NCCN1CCN(c2ccccc2F)CC1	-38	nt	1	0.0089	1	nt	nt
COC(=O)c1cc2c(ccn2-c2ccc(F)cc2)n1Cc1cccc(OC)c1	-1	13*	-1	-0.29	-8	-0.68	8
Cc1[nH]c2ccccc2c1/C=C/c1nc2ccccc2c(=O)n1-c1ccc([N+](=O)[O-])cc1	-17	11*	3	-1.4	0	-0.82	4
O=C(COC(=O)c1cc(S(=O)(=O)N2CCCCC2)ccc1N1CCOCC1)NCCc1ccc(F)cc1	-10	-1	2	nt	-10	-0.39	nt
COc1ccccc1Nc1nc2c(C)cccc2cc1C#N	nt	13*	3	0.45	-17	nt	4
CC(C)=CCc1c2c(c3occ(-c4ccc(O)cc4)c(=O)c3c1O)C=CC(C)(C)O2	-2	17*	0	0.67	-10	-0.16	4
Cc1cccc(C(=O)N/N=C/c2ccc3c(c2)OCO3)n1	nt	2	0	0.68	4	nt	nt
Cc1cc(C)n(-c2ccc(C(=O)Oc3ccc4c(c3)OCO4)cc2)n1	nt	13*	1	0.12	0	nt	3
CC(C)(C)N(NC(=O)Nc1ccc(F)cc1)C(=O)c1ccccc1	-3	2	-1	1.8	-1	nt	nt
O=C(Nc1cc(-c2ccccc2)[nH]n1)c1ccc(Cl)cc1	16	nt	1	-0.45	-9	-0.48	nt
Cc1cccc(NC(=O)C2CCCN2C(=O)Oc2ccccc2)c1C (centres undefined)	nt	12*	-1	-1	1	0.08	1
COc1cccc(NC(=S)NCc2ccc3c(c2)cc(C)n3C)c1	9	12*	-1	-0.58	-6	-0.57	6
CC(=O)Nc1ccc(N2C(=O)c3cccc(NC(C)=O)c3C2=O)cc1	0	0	3	0.079	-10	1.3	nt
CNC(=S)N(CCc1ccc(OC)c(OC)c1)Cc1cc2c(C)cc(C)cc2[nH]c1=O	-5	16*	1	-1.5	9	-0.92	2
CCSc1nnc(NC(=O)C(NC(=O)c2ccc(Cl)cc2)C(C)C)s1 (centres undefined)	-23	4	1	0.27	-2	-1.1	nt
CCCCC(=O)Nc1cccc(NC(=S)NC(=O)COc2ccccc2Cl)c1	-10	12*	0	-0.017	-9	-0.46	2
CCn1c2ccccc2c2cc(NC(=O)c3cc(OC)c(OC)c(OC)c3)ccc21	nt	12*	-3	0.71	13	nt	4
O=C(NCc1ccccc1)/C(=C/c1ccc(OC(F)F)cc1)c1ccccc1	10	12*	-1	-0.84	-4	nt	2
CC(=O)OCCCNc1cc(Sc2ccc(Cl)cc2)c2nonc2c1[N+](=O)[O-]	13	12*	0	-0.24	-3	nt	2
CC(=O)c1sc(-c2ccccc2)cc1N	-6	nt	2	0.25	-3	nt	nt
C=CCn1c(-c2cccn(Cc3ccc(Cl)cc3)c2=O)n[nH]c1=S	nt	13*	1	nt	-15	0.48	9
CCOC(=O)c1c(NC(=O)CSc2nncs2)sc(C)c1C	nt	5	2	-0.38	-14	nt	nt
O=C(NCc1ccncc1)C(=O)N/N=C/c1ccccn1	-4	0	3	-0.34	-2	-0.021	nt
SMILES	S1P3 antagonist	RAM inhibit	S1P4 agonist	Cl transport mod	S1P4 antagonist	ROMK primary	RAM efflux-def
CC(=O)N(C(C)=O)N1C(=O)c2cccc3c(N4CCOCC4)ccc(c23)C1=O	-3	3	-1	-1	7	-2.1	nt
O=C(NC(=S)N(Cc1ccccc1)Cc1ccccc1)c1ccccc1F	nt	12*	0	65*	11	nt	1
CC(C)(C)OC(=O)COc1cc(O)c2c(=O)cc(-c3ccccc3)oc2c1	-14	12*	0	-0.68	-5	nt	2
CC(C)C[C@H](NC(=O)c1nc[nH]c1C(=O)N(C)Cc1ccccc1)C(=O)OCc1ccccc1	-10	2	0	-1.5	-2	nt	nt
COc1cccc(Nc2nc3ccc(OC)cc3s2)c1	4	-2	1	-2	11	-0.16	nt
CC1CCCCN1CCNC(=O)c1ccc2c(=O)n(CCc3ccccc3)c(=O)[nH]c2c1 (centres undefined)	nt	2	-3	-0.51	12	-0.19	nt
O=S(=O)(c1ccccc1F)N(Cc1ccco1)Cc1nnc(-c2ccccc2Br)o1	-9	17*	1	nt	8	-0.4	1
O=C(N/N=C/C1C(c2ccccc2)C1(Cl)Cl)c1cccc(Br)c1 (centres undefined)	nt	0	1	-0.15	-6	0.94	nt
Cc1ccc(S(=O)(=O)Cn2nnnc2CN(Cc2ccco2)Cc2cccs2)cc1	-26	12*	0	-0.32	-25	-1.3	2
CCOC(=O)c1c(-c2cccc([N+](=O)[O-])c2)csc1NC(=O)CCCOc1ccccc1OC	nt	15*	-1	-0.49	-24	nt	2
COc1cc(NS(=O)(=O)c2ccc(NC(=S)NC(=O)/C=C/c3ccco3)cc2)ncn1	-4	13*	-2	-1.7	-13	-0.44	4
CCOC(=O)c1noc(C)c1C(=O)Nc1nc(C)cc(C)n1	7	2	1	0.61	-16	0.81	nt
COc1ccc(CNC(=O)Cn2nnc3ccccc3c2=O)cc1	-6	nt	0	0	-14	-0.16	nt
COc1ccc(/C=C/C(=O)OCc2csc(-c3ccccc3)n2)cc1OC	-16	16*	-1	-0.37	-28	nt	2
CCCCC1CC(CSC(=N)N)OC1=O (centres undefined)	nt	1	-1	1.5	-3	nt	nt
O=C1c2cccc3cccc(c23)C(=O)N1c1nccs1	14	1	3	nt	5	0.39	nt
CCCc1ccc(Oc2cc(N3CCOCC3)nc(-c3ccccc3)n2)cc1	nt	nt	-2	1.3	2	nt	nt
COC(=O)COc1ccc(NS(=O)(=O)c2cccc([N+](=O)[O-])c2)cc1	-6	2	0	0.11	-4	0.77	nt
C/C(CC1CC2=C(CC1(C)C)C(C)(C)CCC2)=N\NC(N)=S (centres undefined)	nt	13*	2	0.45	12	-0.7	1
CCCN1CCC(NC(=O)Nc2ccc(Br)cc2)CC1	-6	-1	-1	-0.15	-1	-1.6	nt
CCCN1C(=O)/C(=C/c2ccco2)SC1=Nc1ccc(OC)cc1	nt	2	2	-0.75	-68	-0.0053	nt
